Tests used:
Assay in all cases: DAPPL (digital affinity profiling via proximity ligation, sequencing); 10 mM Tris-HCl pH 7.5, 50 mM NaCl, 1 mM DTT, 4% glycerol, room temperature, 30 min; GST-TFs on glutathione beads, 16-mer random dsDNA library, 0.1% formaldehyde crosslink after washing; high values mean tight binding
FEV = target: T1, FEV (Homo sapiens, UniProt Q99581 1-238); settings: protein: recombinant; tags: N-terminal GST; dsDNA, one strand shown
T1 sequence: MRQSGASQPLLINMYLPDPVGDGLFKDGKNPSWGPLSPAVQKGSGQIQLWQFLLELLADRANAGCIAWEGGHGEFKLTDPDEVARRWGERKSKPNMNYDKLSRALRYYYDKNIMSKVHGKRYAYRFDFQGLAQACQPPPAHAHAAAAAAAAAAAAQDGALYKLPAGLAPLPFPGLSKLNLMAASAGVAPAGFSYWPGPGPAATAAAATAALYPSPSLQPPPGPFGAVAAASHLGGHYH
In short: (§1)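 Each value of binding signal is a hexamer's read frequency for a factor divided by the same hexamer's frequency in the tag-only sample. Barcoded, bead-captured GST fusions of human transcription factors made in yeast were pooled with that sample and incubated with 200 nmole of a random double-stranded 16-mer DNA library in Tris/NaCl/DTT/glycerol buffer at room temperature for 30 min. Washing, 0.1% formaldehyde crosslinking, proximity ligation, PCR and Illumina NextSeq500 sequencing followed.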

ETV5 = ETV5 (Homo sapiens, UniProt P41161 1-510); settings: protein: recombinant; tags: N-terminal GST; dsDNA, one strand shown
In short: as §1

HSF1 = HSF1 (Homo sapiens, UniProt Q00613 1-529); settings: protein: recombinant; tags: N-terminal GST; chain copies: 3; dsDNA, one strand shown
In short: as §1

SPIC = target: T2, SPIC (Homo sapiens, UniProt Q8N5J4 1-248); settings: protein: recombinant; tags: N-terminal GST; dsDNA, one strand shown
T2 sequence: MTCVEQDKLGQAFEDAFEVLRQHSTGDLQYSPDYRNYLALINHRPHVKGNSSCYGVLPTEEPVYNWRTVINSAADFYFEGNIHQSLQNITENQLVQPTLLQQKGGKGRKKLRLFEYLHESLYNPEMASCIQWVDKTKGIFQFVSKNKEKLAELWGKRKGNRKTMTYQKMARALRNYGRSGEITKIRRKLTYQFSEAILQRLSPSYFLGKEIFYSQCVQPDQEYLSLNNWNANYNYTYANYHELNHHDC
In short: as §1

ELF4 = ELF4 (Homo sapiens, UniProt Q99607 1-663); settings: protein: recombinant; tags: N-terminal GST; dsDNA, one strand shown
In short: as §1

ELK4 = target: T3, ELK4 (Homo sapiens, UniProt P28324-2 1-405); settings: protein: recombinant; tags: N-terminal GST; dsDNA, one strand shown
T3 sequence: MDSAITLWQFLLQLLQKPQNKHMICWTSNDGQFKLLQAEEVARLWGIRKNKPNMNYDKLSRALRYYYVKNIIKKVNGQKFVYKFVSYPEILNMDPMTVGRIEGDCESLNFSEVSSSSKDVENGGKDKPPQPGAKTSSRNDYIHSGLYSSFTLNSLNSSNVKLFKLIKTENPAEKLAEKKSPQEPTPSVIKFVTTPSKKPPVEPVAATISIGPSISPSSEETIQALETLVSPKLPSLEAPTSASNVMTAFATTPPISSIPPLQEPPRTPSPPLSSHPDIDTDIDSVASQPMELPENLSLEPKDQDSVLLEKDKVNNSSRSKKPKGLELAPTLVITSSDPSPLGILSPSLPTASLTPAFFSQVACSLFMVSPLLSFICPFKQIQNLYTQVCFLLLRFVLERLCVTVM
In short: as §1

ETV2 = target: T4, ETV2 (Homo sapiens, UniProt O00321 1-342); settings: protein: recombinant; tags: N-terminal GST; dsDNA, one strand shown
T4 sequence: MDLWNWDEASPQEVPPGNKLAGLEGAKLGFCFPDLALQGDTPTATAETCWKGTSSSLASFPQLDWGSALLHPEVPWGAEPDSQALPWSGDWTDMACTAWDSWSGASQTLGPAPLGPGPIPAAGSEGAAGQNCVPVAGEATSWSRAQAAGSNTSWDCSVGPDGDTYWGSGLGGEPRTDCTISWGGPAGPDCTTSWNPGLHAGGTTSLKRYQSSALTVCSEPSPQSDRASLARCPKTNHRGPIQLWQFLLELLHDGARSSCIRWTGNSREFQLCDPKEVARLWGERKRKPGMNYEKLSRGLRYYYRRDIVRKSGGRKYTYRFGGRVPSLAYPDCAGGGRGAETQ
In short: as §1

ELF3 = target: T5, ELF3 (Homo sapiens, UniProt P78545 1-371); settings: protein: recombinant; tags: N-terminal GST; dsDNA, one strand shown
T5 sequence: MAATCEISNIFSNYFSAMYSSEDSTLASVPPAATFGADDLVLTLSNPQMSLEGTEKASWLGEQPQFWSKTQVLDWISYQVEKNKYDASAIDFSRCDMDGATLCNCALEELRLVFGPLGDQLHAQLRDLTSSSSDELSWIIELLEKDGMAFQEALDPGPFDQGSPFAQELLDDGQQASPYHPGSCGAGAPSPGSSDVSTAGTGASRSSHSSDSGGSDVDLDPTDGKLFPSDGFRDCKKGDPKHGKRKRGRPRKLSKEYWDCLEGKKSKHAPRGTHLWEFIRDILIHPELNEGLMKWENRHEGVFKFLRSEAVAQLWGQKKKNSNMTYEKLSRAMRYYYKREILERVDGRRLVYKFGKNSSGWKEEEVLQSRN
In short: as §1

CRX = CRX (Homo sapiens, UniProt O43186 1-299); settings: protein: recombinant; tags: N-terminal GST; dsDNA, one strand shown
In short: as §1

ETV1 = ETV1 (Homo sapiens, UniProt P50549 1-477); settings: protein: recombinant; tags: N-terminal GST; dsDNA, one strand shown
In short: as §1

ERF = target: T6, ERF (Homo sapiens, UniProt P50548 1-548); settings: protein: recombinant; tags: N-terminal GST; dsDNA, one strand shown
T6 sequence: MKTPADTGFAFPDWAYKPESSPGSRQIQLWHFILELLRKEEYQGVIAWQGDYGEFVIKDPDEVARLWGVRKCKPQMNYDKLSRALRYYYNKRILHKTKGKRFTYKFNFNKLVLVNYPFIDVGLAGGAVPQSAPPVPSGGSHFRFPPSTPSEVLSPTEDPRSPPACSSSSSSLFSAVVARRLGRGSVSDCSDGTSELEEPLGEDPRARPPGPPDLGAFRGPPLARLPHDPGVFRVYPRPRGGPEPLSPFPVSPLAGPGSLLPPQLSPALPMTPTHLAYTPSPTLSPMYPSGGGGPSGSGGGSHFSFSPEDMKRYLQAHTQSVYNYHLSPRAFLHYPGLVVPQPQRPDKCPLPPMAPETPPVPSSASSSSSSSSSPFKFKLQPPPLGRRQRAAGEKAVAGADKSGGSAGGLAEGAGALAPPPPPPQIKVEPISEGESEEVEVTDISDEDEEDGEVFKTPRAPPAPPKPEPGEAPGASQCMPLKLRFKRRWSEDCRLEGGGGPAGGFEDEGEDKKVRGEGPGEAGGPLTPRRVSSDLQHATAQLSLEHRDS
In short: as §1

ETV3L = target: T7, ETV3L (Homo sapiens, UniProt Q6ZN32 1-361); settings: protein: recombinant; tags: N-terminal GST; dsDNA, one strand shown
T7 sequence: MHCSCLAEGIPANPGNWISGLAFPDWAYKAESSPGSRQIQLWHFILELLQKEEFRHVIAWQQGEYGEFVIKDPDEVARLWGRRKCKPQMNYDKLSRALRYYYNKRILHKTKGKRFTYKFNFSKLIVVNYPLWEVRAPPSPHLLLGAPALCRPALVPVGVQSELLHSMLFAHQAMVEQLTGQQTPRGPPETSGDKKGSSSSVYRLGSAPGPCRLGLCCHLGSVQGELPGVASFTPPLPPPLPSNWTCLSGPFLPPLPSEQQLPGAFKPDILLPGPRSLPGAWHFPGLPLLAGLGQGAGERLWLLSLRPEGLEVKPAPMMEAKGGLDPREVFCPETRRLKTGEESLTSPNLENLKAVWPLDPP
In short: as §1

ETS2 = target: T8, ETS2 (Homo sapiens, UniProt P15036 1-469); settings: protein: recombinant; tags: N-terminal GST; dsDNA, one strand shown
T8 sequence: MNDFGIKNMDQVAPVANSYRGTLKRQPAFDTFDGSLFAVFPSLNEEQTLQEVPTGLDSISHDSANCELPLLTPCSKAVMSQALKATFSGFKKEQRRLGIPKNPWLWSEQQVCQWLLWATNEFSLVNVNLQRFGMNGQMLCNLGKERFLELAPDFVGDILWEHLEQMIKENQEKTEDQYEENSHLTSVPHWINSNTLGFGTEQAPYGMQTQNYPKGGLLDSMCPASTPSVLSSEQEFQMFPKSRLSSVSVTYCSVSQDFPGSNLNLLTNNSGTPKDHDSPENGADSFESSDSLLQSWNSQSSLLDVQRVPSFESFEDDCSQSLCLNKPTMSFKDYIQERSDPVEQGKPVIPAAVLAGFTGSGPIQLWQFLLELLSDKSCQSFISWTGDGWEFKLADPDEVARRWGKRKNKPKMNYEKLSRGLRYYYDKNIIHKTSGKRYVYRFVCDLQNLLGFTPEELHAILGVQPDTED
In short: as §1

SPDEF = target: T9, SPDEF (Homo sapiens, UniProt O95238 1-335); settings: protein: recombinant; tags: N-terminal GST; dsDNA, one strand shown
T9 sequence: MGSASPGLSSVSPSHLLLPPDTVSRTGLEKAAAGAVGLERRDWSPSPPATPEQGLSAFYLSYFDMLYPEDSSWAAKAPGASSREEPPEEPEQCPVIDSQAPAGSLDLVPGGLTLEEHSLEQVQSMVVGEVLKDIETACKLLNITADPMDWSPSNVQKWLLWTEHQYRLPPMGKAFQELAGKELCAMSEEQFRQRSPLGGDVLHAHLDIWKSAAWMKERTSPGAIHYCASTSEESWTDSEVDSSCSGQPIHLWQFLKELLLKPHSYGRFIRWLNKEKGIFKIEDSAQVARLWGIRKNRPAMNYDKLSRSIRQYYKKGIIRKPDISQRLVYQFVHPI
In short: as §1

ETV7 = target: T10, ETV7 (Homo sapiens, UniProt Q9Y603 1-341); settings: protein: recombinant; tags: N-terminal GST; dsDNA, one strand shown
T10 sequence: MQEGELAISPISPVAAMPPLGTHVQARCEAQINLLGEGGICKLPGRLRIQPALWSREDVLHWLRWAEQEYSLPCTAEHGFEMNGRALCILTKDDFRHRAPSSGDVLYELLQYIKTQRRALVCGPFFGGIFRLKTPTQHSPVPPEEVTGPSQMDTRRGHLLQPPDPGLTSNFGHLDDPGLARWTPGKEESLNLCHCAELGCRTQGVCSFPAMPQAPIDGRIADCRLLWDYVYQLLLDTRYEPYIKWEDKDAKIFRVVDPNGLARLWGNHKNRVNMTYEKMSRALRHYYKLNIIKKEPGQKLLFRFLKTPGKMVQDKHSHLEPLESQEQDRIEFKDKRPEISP
In short: as §1

ELF5 = target: T11, ELF5 (Homo sapiens, UniProt Q9UKW6-2 1-255); settings: protein: recombinant; tags: N-terminal GST; dsDNA, one strand shown
T11 sequence: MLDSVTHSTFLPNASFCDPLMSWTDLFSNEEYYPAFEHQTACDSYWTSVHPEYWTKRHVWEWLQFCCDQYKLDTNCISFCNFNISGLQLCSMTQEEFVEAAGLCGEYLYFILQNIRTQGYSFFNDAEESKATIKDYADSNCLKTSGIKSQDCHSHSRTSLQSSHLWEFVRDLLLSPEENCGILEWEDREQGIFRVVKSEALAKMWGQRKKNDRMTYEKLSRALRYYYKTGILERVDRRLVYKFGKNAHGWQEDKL
In short: as §1

ETV3 = target: T12, ETV3 (Homo sapiens, UniProt P41162-2 1-143); settings: protein: recombinant; tags: N-terminal GST; dsDNA, one strand shown
T12 sequence: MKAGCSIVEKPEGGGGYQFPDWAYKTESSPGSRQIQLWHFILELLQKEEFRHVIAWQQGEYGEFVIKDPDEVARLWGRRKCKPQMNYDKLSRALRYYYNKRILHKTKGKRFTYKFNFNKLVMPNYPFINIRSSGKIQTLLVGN
In short: as §1

ETV6 = ETV6 (Homo sapiens, UniProt P41212 1-452); settings: protein: recombinant; tags: N-terminal GST; dsDNA, one strand shown
In short: as §1

CRX, sequence (O43186 whole entry): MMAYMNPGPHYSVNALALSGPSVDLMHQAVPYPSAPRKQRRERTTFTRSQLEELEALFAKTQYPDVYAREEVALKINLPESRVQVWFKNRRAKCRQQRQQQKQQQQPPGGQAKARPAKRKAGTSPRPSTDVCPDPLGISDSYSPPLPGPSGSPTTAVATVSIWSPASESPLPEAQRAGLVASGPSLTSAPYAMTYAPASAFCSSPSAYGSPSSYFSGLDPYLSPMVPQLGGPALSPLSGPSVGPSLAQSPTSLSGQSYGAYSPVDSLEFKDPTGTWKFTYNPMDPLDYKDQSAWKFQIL
ETV5, sequence (P41161 whole entry): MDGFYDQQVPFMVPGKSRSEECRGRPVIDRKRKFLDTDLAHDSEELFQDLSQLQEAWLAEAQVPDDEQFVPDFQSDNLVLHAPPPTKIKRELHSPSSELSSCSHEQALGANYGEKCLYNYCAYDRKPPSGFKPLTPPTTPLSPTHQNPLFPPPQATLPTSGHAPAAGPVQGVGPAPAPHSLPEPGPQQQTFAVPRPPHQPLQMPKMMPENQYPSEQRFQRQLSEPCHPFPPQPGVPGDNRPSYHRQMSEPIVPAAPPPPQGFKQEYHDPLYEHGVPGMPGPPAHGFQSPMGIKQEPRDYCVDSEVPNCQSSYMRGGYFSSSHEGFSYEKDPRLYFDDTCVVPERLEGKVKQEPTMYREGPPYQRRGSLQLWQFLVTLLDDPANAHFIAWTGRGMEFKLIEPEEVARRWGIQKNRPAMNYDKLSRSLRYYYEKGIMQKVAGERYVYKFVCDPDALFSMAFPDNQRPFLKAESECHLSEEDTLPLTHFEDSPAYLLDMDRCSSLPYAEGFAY
ETV1, sequence (P50549 whole entry): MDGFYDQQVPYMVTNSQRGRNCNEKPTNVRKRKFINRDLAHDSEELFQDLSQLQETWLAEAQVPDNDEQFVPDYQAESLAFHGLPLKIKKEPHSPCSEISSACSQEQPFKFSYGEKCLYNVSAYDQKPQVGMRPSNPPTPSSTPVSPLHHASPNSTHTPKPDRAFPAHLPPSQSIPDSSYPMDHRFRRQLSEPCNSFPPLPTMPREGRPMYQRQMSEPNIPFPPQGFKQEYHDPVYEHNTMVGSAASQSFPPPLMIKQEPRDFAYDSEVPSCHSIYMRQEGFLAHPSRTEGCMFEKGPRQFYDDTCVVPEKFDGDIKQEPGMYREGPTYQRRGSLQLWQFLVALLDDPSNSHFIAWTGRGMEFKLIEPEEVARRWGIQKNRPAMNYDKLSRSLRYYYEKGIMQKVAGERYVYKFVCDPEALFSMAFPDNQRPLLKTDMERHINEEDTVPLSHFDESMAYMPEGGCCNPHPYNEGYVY
ELF4, sequence (Q99607 whole entry): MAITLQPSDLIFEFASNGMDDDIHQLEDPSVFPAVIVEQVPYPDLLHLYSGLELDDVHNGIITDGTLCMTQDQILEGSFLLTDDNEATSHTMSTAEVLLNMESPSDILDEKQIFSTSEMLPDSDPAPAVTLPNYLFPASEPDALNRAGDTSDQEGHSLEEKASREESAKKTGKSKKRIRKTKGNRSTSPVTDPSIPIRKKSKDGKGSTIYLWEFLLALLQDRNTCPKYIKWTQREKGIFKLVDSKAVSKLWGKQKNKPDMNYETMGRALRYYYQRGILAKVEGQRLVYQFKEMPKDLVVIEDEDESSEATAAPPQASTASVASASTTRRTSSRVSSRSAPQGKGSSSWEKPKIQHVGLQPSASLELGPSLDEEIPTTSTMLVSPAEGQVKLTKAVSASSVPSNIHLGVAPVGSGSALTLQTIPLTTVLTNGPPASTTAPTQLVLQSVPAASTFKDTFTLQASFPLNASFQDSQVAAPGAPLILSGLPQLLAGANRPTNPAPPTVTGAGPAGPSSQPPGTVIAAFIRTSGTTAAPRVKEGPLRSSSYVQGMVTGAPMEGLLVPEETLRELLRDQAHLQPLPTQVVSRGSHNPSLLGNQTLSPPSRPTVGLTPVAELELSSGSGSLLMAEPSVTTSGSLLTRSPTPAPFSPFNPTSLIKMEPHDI
ETV6, sequence (P41212 whole entry): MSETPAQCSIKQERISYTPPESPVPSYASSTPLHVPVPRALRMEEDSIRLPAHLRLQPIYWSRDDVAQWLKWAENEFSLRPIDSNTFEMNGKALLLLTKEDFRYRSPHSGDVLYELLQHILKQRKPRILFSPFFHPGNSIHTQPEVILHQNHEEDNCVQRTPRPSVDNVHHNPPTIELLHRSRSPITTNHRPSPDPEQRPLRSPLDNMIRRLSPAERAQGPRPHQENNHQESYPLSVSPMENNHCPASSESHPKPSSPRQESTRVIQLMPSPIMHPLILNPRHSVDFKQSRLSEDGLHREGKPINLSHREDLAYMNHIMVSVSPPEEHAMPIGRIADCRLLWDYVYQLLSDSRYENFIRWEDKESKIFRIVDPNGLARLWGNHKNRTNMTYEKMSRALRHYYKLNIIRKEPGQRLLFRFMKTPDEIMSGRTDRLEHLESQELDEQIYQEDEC
HSF1, sequence (Q00613 whole entry): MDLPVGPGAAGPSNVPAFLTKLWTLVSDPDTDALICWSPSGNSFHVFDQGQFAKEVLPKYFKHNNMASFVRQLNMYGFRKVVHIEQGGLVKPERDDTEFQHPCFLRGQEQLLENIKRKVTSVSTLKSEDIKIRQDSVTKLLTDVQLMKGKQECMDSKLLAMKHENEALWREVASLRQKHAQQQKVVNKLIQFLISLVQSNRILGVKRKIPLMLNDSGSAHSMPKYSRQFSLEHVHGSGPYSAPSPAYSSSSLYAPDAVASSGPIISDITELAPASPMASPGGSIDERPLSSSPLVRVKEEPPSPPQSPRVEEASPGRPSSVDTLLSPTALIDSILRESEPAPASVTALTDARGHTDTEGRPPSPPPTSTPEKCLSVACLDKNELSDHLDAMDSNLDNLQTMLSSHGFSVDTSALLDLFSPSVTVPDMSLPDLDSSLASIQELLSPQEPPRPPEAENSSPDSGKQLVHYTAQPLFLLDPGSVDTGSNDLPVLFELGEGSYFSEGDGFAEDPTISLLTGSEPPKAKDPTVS

Sequence	binding signal (FEV)	binding signal (ETV5)	binding signal (HSF1)	binding signal (SPIC)	binding signal (ELF4)	binding signal (ELK4)	binding signal (ETV2)	binding signal (ELF3)	binding signal (CRX)	binding signal (ETV1)	binding signal (ERF)	binding signal (ETV3L)	binding signal (ETS2)	binding signal (SPDEF)	binding signal (ETV7)	binding signal (ELF5)	binding signal (ETV3)	binding signal (ETV6)
TAAACC	1.29 fold enrichment (6-mer frequency, TF over GST control)	1.23 fold enrichment (6-mer frequency, TF over GST control)	1.46 fold enrichment (6-mer frequency, TF over GST control)	1.13 fold enrichment (6-mer frequency, TF over GST control)	1.19 fold enrichment (6-mer frequency, TF over GST control)	1.32 fold enrichment (6-mer frequency, TF over GST control)	1.27 fold enrichment (6-mer frequency, TF over GST control)	1.35 fold enrichment (6-mer frequency, TF over GST control)	2.11 fold enrichment (6-mer frequency, TF over GST control)	1.23 fold enrichment (6-mer frequency, TF over GST control)	1.28 fold enrichment (6-mer frequency, TF over GST control)	1.26 fold enrichment (6-mer frequency, TF over GST control)	1.22 fold enrichment (6-mer frequency, TF over GST control)	1.28 fold enrichment (6-mer frequency, TF over GST control)	1.22 fold enrichment (6-mer frequency, TF over GST control)	1.21 fold enrichment (6-mer frequency, TF over GST control)	1.26 fold enrichment (6-mer frequency, TF over GST control)	1.29 fold enrichment (6-mer frequency, TF over GST control)
TTTGTG	1.23 fold enrichment (6-mer frequency, TF over GST control)	1.17 fold enrichment (6-mer frequency, TF over GST control)	1.12 fold enrichment (6-mer frequency, TF over GST control)	1.15 fold enrichment (6-mer frequency, TF over GST control)	1.19 fold enrichment (6-mer frequency, TF over GST control)	1.38 fold enrichment (6-mer frequency, TF over GST control)	1.25 fold enrichment (6-mer frequency, TF over GST control)	1.27 fold enrichment (6-mer frequency, TF over GST control)	1.29 fold enrichment (6-mer frequency, TF over GST control)	1.1 fold enrichment (6-mer frequency, TF over GST control)	1.23 fold enrichment (6-mer frequency, TF over GST control)	1.12 fold enrichment (6-mer frequency, TF over GST control)	1.11 fold enrichment (6-mer frequency, TF over GST control)	1.23 fold enrichment (6-mer frequency, TF over GST control)	1.2 fold enrichment (6-mer frequency, TF over GST control)	1.18 fold enrichment (6-mer frequency, TF over GST control)	1.13 fold enrichment (6-mer frequency, TF over GST control)	1.14 fold enrichment (6-mer frequency, TF over GST control)

Reference: article PMC7862700, “An all-to-all approach to the identification of sequence-specific readers for epigenetic DNA modifications on cytosine”
